In PubChem BioAssay AID1159580 (chemical genetic matrix, 2015):
In all, about 5,500 compounds went through this assay and about 2,000 (36%) were called active. Another 18% or so got no clear call; they are omitted. Cut-off read from the data, not from the text of the source: active = normalized growth mostly below about 0.91 (no sharp cut-off); inconclusive = no clear call, values can overlap the other calls; inactive = mostly above about 0.92. Some of the results follow.

Test: chemical genetic growth profiling, strain panel (AID 1159580);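 note: tested at 20 µM; growth read once vehicle control cultures reached saturation at 30 °C; 1 = growth at the plate median or of vehicle wells; lower values mean less growth of the strain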
Settings: growth OD
[1] = S. cerevisiae deletion strains, locus YAL013W, strain DEP1, stronger effect = lower value
[2] = S. cerevisiae deletion strains, locus YBR229C, strain ROT2, stronger effect = lower value
[3] = S. cerevisiae deletion strains, locus YDL101C, strain DUN1, stronger effect = lower value
[4] = S. cerevisiae deletion strains, locus YDL134C, strain PPH21, stronger effect = lower value
[5] = S. cerevisiae deletion strains, locus YDR150W, strain NUM1, stronger effect = lower value
[6] = S. cerevisiae deletion strains, locus YEL061C, strain CIN8, stronger effect = lower value
[7] = S. cerevisiae deletion strains, locus YGR078C, strain PAC10, stronger effect = lower value
[8] = S. cerevisiae deletion strains, locus YHR030C, strain SLT2, stronger effect = lower value
[9] = S. cerevisiae deletion strains, locus YHR087W, strain rtc3, stronger effect = lower value
[10] = S. cerevisiae deletion strains, locus YJL187C, strain SWE1, stronger effect = lower value
[11] = S. cerevisiae deletion strains, locus YJR043C, strain POL32, stronger effect = lower value
[12] = S. cerevisiae deletion strains, locus YJR075W, strain HOC1, stronger effect = lower value
[13] = S. cerevisiae deletion strains, locus YLR039C, strain RIC1, stronger effect = lower value
[14] = S. cerevisiae deletion strains, locus YLR058C, strain SHM2 (second series), stronger effect = lower value
[15] = S. cerevisiae deletion strains, locus YLR085C, strain ARP6, stronger effect = lower value
[16] = S. cerevisiae deletion strains, locus YLR262C, strain YPT6, stronger effect = lower value
[17] = S. cerevisiae deletion strains, locus YML094W, strain GIM5, stronger effect = lower value
[18] = S. cerevisiae deletion strains, locus YMR219W, strain ESC1, stronger effect = lower value
[19] = S. cerevisiae deletion strains, locus YMR263W, strain SAP30, stronger effect = lower value
[20] = S. cerevisiae deletion strains, locus YNL153C, strain GIM3, stronger effect = lower value
[21] = S. cerevisiae deletion strains, locus YNL298W, strain CLA4 (second series), stronger effect = lower value
[22] = S. cerevisiae deletion strains, locus YNL322C, strain KRE1, stronger effect = lower value
[23] = S. cerevisiae deletion strains, locus YNR030W, strain Alg12, stronger effect = lower value
[24] = S. cerevisiae deletion strains, locus YPL055C, strain LGE1, stronger effect = lower value
[25] = S. cerevisiae deletion strains, locus YPL241C, strain CIN2, stronger effect = lower value
[26] = S. cerevisiae deletion strains, locus YPR135W, strain CTF4, stronger effect = lower value
[27] = S. cerevisiae strains, strain wild type, stronger effect = lower value
[28] = S. cerevisiae deletion strains, locus YCL061C, strain MRC1, stronger effect = lower value
[29] = S. cerevisiae deletion strains, locus YGR229C, strain SMI1, stronger effect = lower value
[30] = S. cerevisiae deletion strains, locus YKL190W, strain CNB1, stronger effect = lower value
[31] = S. cerevisiae deletion strains, locus YOL006C, strain TOP1, stronger effect = lower value
[32] = S. cerevisiae deletion strains, locus YMR307W, strain GAS1, stronger effect = lower value

Measured: normalized growth

CC(C)(C)c1nc(N)sc1Br
inactive: [1] 1 | [2] 0.998 | [3] 1.04 | [4] 0.986 | [5] 0.993 | [6] 1.02 | [7] 1 | [8] 0.98 | [9] 1.01 | [10] 1 | [11] 1.01 | [12] 1.01 | [13] 0.932 | [14] 1 | [15] 0.985 | [16] 0.951 | [17] 0.965 | [18] 1.01 | [19] 0.993 | [20] 1.02 | [21] 0.981 | [22] 1.01 | [23] 1 | [24] 0.984 | [25] 0.995 | [26] 0.868 | [27] 1

CN1c2ccccc2C(=O)NC1c1cc(Br)cs1 (centres undefined)
inactive: [1] 1.02 | [2] 0.996 | [28] 1.02 | [3] 0.996 | [4] 1.01 | [5] 0.996 | [6] 0.997 | [7] 1 | [29] 0.998 | [8] 0.99 | [9] 1.01 | [11] 1.02 | [12] 0.993 | [30] 1.01 | [13] 1.07 | [14] 1.01 | [15] 1.06 | [16] 1.06 | [17] 1.01 | [18] 1.01 | [19] 1.01 | [20] 1 | [21] 1.04 | [22] 0.996 | [23] 1.03 | [31] 1.06 | [24] 1.01 | [25] 0.996 | [26] 0.969 | [27] 1.03

Cc1ccc(CSC(=N)N)cc1
active: [23] 0.0939 | [25] 0.149
inactive: [1] 1.01 | [2] 0.994 | [28] 1.01 | [3] 0.994 | [4] 1 | [5] 0.998 | [6] 0.976 | [7] 1.02 | [8] 0.995 | [9] 0.988 | [11] 1 | [12] 0.973 | [30] 1.01 | [13] 1.01 | [14] 1.01 | [15] 1.01 | [16] 1 | [17] 0.977 | [18] 1 | [19] 1.01 | [20] 0.999 | [21] 1 | [22] 0.995 | [31] 1.03 | [24] 1.01 | [26] 1.01 | [27] 1.01

N=C(N)SCCc1cccc(CCSC(=N)N)c1
inactive: [1] 0.957 | S. cerevisiae deletion strains, locus YAL040C, strain CLN3, stronger effect = lower value 1.05 | S. cerevisiae deletion strains, locus YCL061C, strain MRC1 (second series), stronger effect = lower value 0.984 | S. cerevisiae deletion strains, locus YDR363W, strain ESC2, stronger effect = lower value 0.997 | S. cerevisiae deletion strains, locus YER002W, strain NOP16, stronger effect = lower value 1.02 | [7] 0.992 | [32] 1.01 | [20] 1.16 | S. cerevisiae deletion strains, locus YNL175C, strain NOP13, stronger effect = lower value 1.02 | S. cerevisiae deletion strains, locus YNL197C, strain WHI3, stronger effect = lower value 0.981 | S. cerevisiae deletion strains, locus YNL224C, strain SQS1, stronger effect = lower value 1.05 | [22] 0.975 | S. cerevisiae deletion strains, locus YOR083W, strain WHI5 (second series), stronger effect = lower value 0.963

Cc1ccc(CS/C(N)=N\N)cc1
inactive: [1] 0.993 | [2] 0.996 | [28] 0.98 | [3] 0.97 | [5] 0.95 | [6] 1 | [7] 1 | [29] 0.978 | [8] 0.836 | [9] 0.983 | [10] 0.995 | [11] 0.978 | [12] 1.02 | [30] 0.982 | [13] 0.846 | [14] 0.99 | [15] 0.952 | [16] 0.889 | [17] 1.01 | [18] 0.989 | [19] 0.976 | [32] 1.05 | [20] 0.979 | [21] 0.963 | [22] 0.999 | [23] 0.976 | [31] 0.854 | [24] 0.967 | [25] 0.969 | [26] 0.907

CC1(C)CCC(C(C)(C)O)CC1
active: [10] 0.838
inactive: [1] 0.988 | [2] 1.01 | [28] 0.999 | [3] 1 | [5] 0.985 | [6] 1.03 | [7] 1.02 | [29] 0.991 | [8] 1.02 | [9] 1.02 | [11] 0.988 | [12] 1 | [30] 0.992 | [13] 0.978 | [14] 0.995 | [15] 1.04 | [16] 0.939 | [17] 1.04 | [18] 0.998 | [19] 1.01 | S. cerevisiae deletion strains, locus YNL128W, strain TEP1, stronger effect = lower value 0.99 | [20] 1.01 | [21] 0.994 | [22] 0.994 | [23] 1.01 | [31] 0.984 | [24] 1.01 | [25] 1.04 | [26] 0.989
